Experimental data from PubChem BioAssay (NCATS).
Results filed as inconclusive are left out. Values without a mark were called inactive. Activity calls are given as the source filed them. Calls come from the whole dose curve; as a rule, active = well fitted inhibition curve with a large enough effect; inconclusive = small, poorly fitted or top-dose-only effect; inactive = flat fitted curve, though single readings scatter.
% is set by controls: 0 for no effect and ±100 for the full control effect; potency is the fitted concentration of half-maximal effect.

These molecules were tested against Calcium and integrin-binding protein 1 (Homo sapiens) (UniProt Q99828) (assay: Primary qHTS for Identification of Calcium Integrin Binding Protein 1 (CIB1) Competitor (AID 1508620;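 for activity change, negative = inhibition: GST tagged CIB1 binding a fluorescein labelled alphaIIb integrin peptide tracer; top concentration of the series differs between compounds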)). Conditions: CIB1-GST / FITC-alphaIIb peptide fluorescence polarization; series mostly up to 114 µM; activity change, negative = inhibition: at the top concentration.
Chain of Calcium and integrin-binding protein 1 (Homo sapiens) (Q99828 whole entry, looked up): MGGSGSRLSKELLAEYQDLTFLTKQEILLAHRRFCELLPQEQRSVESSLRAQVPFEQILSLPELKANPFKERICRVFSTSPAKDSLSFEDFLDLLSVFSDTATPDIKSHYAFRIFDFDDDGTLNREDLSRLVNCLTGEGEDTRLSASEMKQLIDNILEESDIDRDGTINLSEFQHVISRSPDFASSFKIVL
Description: Assay Provider: Ulhas P. Naik, PhD Sidney Kimmel Medical College Thomas Jefferson University, Philadelphia, PA Primary function of platelets is to maintain hemostasis. At the site of vascular injury, platelets adhere to adhesive proteins such as collagen and von Willebrand factor. Adherent platelets are activated and generate soluble platelet agonists such as thrombin, ADP and thromboxane A2. Following exposure of circulating platelets to these agonists, results in platelet shape change, granule secretion and activation of platelet integrin alphaIIb-beta3. Ligand binding to activated integrin alphaIIb-beta3 triggers outside-in signaling, leading to platelet aggregation, stabilization of platelet plug, and clot retraction. Upon atherosclerotic plaque rupture also causes platelet plug formation, which underlies a number of cardiovascular diseases such as myocardial infraction and stroke. A number of anti-platelet drugs such as aspirin, clopidogrel, prasugrel, vorapaxar, and eptifibatide are currently available to prevent the thrombotic complications. However, these anti-platelet agents have several limitations including inherent variability in individual responses, developing resistance, and serious bleeding side effects. For these reasons they are not suitable for long-term protection. Based on the experiences with current anti-platelet drugs, it appears that the most useful therapeutic approach is to intersect the secondary responses such as integrin outside-in signaling or recruitment of platelets by TxA2 and secreted ADP. Compounds, which can largely preserve the primary hemostatic function of platelets but inhibit secondary response will be most desired therapeutic agents for treatment of cardiovascular disease. CIB1 is a calcium integrin binding protein, which specifically interact with the alphaIIb subunit of integrin alphaIIb-beta3. Binding of CIB1 to alphaIIb regulates the outside-in signaling in platelets, which is needed for thrombus stabilization and thrombus growth. […] Therefore, we propose that discovery of a small molecule that can prevent the association of CIB1 and alphaIIb-beta3 will be a potential anti-platelet agent that can block the thrombus formation without undue effect on hemostasis. Reference: [1] Naik MU, Nigam A, Manrai P, et al. CIB1 deficiency results in impaired thrombosis: the potential role of CIB1 in outside-in signaling through integrin alpha IIb beta 3. J Thromb Haemost.
PROTOCOL TABLES SEQUENCE No. (1, 2, 3, etc.); […] (e.g., Cells, Incubation, Reagent, etc.); VALUE and DESCRIPTION. 1; Reagent; 3 uL; Protein or buffer (4/3x) 2; Compound; 46 nL; Control inhibitor / compound library 3; Time; 15 min; Room temperature incubation 4; Reagent; 1 uL; Fluorescent labeled peptide (4x) 5; Time; 1000 rpm; Centrifuge 6; Time; 15 min; Room temperature incubation 7; Detection; Ex 480/ Em 540; ViewLux Fluorescence Read NOTES (numbers refer to sequence above) 1; Protein Mixture: C1B1-GST (final concentrations of 1 uM). […] 3; Room temperature incubation. 4; Fluorescent Labeled Peptide: FITC-aIIb (final concentration of 100 nM). Sequence of alphaIIb peptide: Acetyl-[…]-FITC (purity is 95.83%). 5; Centrifuge 1000 rpm (164 g) for 15 seconds. 6; Room temperature incubation. 7; ViewLux Fluorescent Polization Read: excitation = 480(20) / emission = 540(25) S and P; FITC Dichroic mirror.
With COc1cc(Cc2cnc(N)nc2N)cc(OC)c1OC the “activity change, negative = inhibition” value was 5.68%.
For CN(C)CCOC(=O)COc1ccc(Cl)cc1, the “activity change, negative = inhibition” value was 0.119%.
In the case of O=C(CCCN1CCC(O)(c2cccc(C(F)(F)F)c2)CC1)c1ccc(F)cc1, the “activity change, negative = inhibition” value is reported as 1.61%.
CC1=C(C)C(=O)C(CCCCC#CCCCC#CCO)=C(C)C1=O was tested, and the “activity change, negative = inhibition” value was -6.69%.
For CCCNC(C)C(=O)Nc1ccccc1C (stereo not given), the “activity change, negative = inhibition” value was -2.21%.
For CCn1ccnc1CC1COc2ccccc2O1 (stereo not given), the “activity change, negative = inhibition” value was 1.68%.
CCCCNc1c(C(=O)OCC)c(C)nc2c1cnn2CC was tested, and the “activity change, negative = inhibition” value was -5.19%.
For NC1=NCC2c3ccccc3Cc3ccccc3N12 (stereo not given), the “activity change, negative = inhibition” value was -0.87%.
In the case of CNC1(C)C2CCC(C2)C1(C)C (stereo not given), the “activity change, negative = inhibition” value is reported as 6.64%.
For NCCCNCCSP(=O)(O)O, the “activity change, negative = inhibition” value was 3.22% [at 30.2 µM].
In the case of Cc1nc2sccn2c(=O)c1CCN1CCC(=C(c2ccc(F)cc2)c2ccc(F)cc2)CC1, the “activity change, negative = inhibition” value is reported as -15.4%.
For O=C1CC2(CCCC2)CC(=O)N1CCCCN1CCN(c2ncccn2)CC1, the “activity change, negative = inhibition” value was 5.77%.
With CCCCOCCOCCOCc1cc2c(cc1CCC)OCO2 the Potency was “inactive”.
In the case of OCCN1CCN(CCCN2c3ccccc3C=Cc3ccccc32)CC1, the “activity change, negative = inhibition” value is reported as 3.79%.
In the case of CC1=NS(=O)(=O)c2cc(Cl)ccc2N1, the “activity change, negative = inhibition” value is reported as 1.4%.
In the case of CCO/C([O-])=N/c1c[n+](N2CCOCC2)no1, the “activity change, negative = inhibition” value is reported as 3.42%.
With CN(C)CC/C=C1\c2ccccc2COc2ccccc21 the “activity change, negative = inhibition” value was -2.18%.
CCN(CC)CCNC(=O)c1ccc(NC(C)=O)cc1 was tested, and the “activity change, negative = inhibition” value was 6.04%.
For Brc1c(NC2=NCCN2)ccc2nccnc12, the “activity change, negative = inhibition” value was -13.4%.
CN1CCN(C2=Nc3ccccc3Oc3ccc(Cl)cc32)CC1 was tested, and the “activity change, negative = inhibition” value was 6.99%.
CCN(Cc1ccncc1)C(=O)C(CO)c1ccccc1 (stereo not given) was tested, and the “activity change, negative = inhibition” value was 5.81%.
For C[n+]1cc2c3c(ccc2c2ccc4cc5c(cc4c21)OCO5)OCO3, the Potency was 14.1 µM (active).
In the case of CNCCC(Oc1ccccc1OC)c1ccccc1 (stereo not given), the “activity change, negative = inhibition” value is reported as 2.7%.
With CCn1cc(C(=O)O)c(=O)c2cc3c(cc21)OCO3 the “activity change, negative = inhibition” value was -5.39% [at 57.7 µM].
In the case of COC(=O)C1=C(C)NC(C)=C(C(=O)OC(C)(C)CN(C)CCC(c2ccccc2)c2ccccc2)C1c1cccc([N+](=O)[O-])c1 (stereo not given), the “activity change, negative = inhibition” value is reported as -1.84%.
N[C@@H](COP(=O)(O)O)C(=O)O was tested, and the “activity change, negative = inhibition” value was 0.761% [at 57.7 µM].
NC/C=C/C(=O)O was tested, and the “activity change, negative = inhibition” value was -2.26%.
CCCOc1ccccc1-c1nc2n[nH]nc2c(=O)[nH]1 was tested, and the “activity change, negative = inhibition” value was -15.9%.
With COC(=O)C1=C(C)NC(C)=C(C(=O)OCCN(C)Cc2ccccc2)C1c1cccc([N+](=O)[O-])c1 (stereo not given) the “activity change, negative = inhibition” value was 0.199%.
CN(C)C(=O)Oc1cccc([N+](C)(C)C)c1 was tested, and the “activity change, negative = inhibition” value was -1.38%.
CC(C)(C)NCC(O)c1cc(O)cc(O)c1 (stereo not given) was tested, and the “activity change, negative = inhibition” value was 7.01%.
With COc1cc2c(cc1OC)-c1cc(=Nc3c(C)cc(C)cc3C)n(C)c(=O)n1CC2 the “activity change, negative = inhibition” value was -9.83%.
COc1cc(C(=O)OCCCN2CCCN(CCCOC(=O)c3cc(OC)c(OC)c(OC)c3)CC2)cc(OC)c1OC was tested, and the “activity change, negative = inhibition” value was 4.4%.
For COC(=O)[C@@H](N)Cc1ccc(O)c(O)c1, the “activity change, negative = inhibition” value was -17.6%.
With CN(C)C/C=C(/c1ccc(Br)cc1)c1cccnc1 the “activity change, negative = inhibition” value was 11.3%.
COCCOC(=O)C1=C(C)NC(C)=C(C(=O)OC(C)C)C1c1cccc([N+](=O)[O-])c1 (stereo not given) was tested, and the “activity change, negative = inhibition” value was 4.58%.
In the case of CC(C)(C)c1ccc(C(=O)CCCN2CCC(OC(c3ccccc3)c3ccccc3)CC2)cc1, the “activity change, negative = inhibition” value is reported as -0.462%.
In the case of CCN1CCC[C@H]1CNC(=O)c1c(O)c(Cl)cc(Cl)c1OC, the “activity change, negative = inhibition” value is reported as 0.776%.
In the case of CN(C)[C@@H]1C(=O)C(C(N)=O)=C(O)[C@@]2(O)C(=O)C3=C(O)c4c(O)ccc(Cl)c4[C@@H](O)[C@H]3C[C@@H]12, the “activity change, negative = inhibition” value is reported as -6.51%.
In the case of Nc1ncn([C@@H]2O[C@H](CO)[C@@H](O)[C@H]2O)c(=O)n1, the “activity change, negative = inhibition” value is reported as 2.43%.
